Drawing on PubChem BioAssay (EPA / NIEHS), this text covers outcome and AC50 for 16 compounds.

The nature of experiment [1]: ATG_XTT_Cytotoxicity: Cytotoxicity Assessment in the Attagene TRANS-FACTORIAL HepG2 Assay (AID 2283584).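 On AC50: cells exposed to compound for 24 h before reading; active means loss of viability signal versus DMSO baseline.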 The essentials: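 XTT readout of cell number in transfected HepG2 cells, 24 h post-dosing; DMSO serves as negative control and baseline, with activity taken as loss of viability signal.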
Experiment [2] is described as follows: CEETOX_H295R_OHPREG: CeeTox H295R High-throughput Steroidogenesis Assay for OH-Pregnenolone (OHPREG) (AID 2283434; active means hit-call score of the fitted dose curve at least 0.9, where 1 is the maximum; inactive means score below 0.9). To be noted: actives raise or lower the signal. The essentials: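 H295R, 10 uM forskolin pre-stim 48 h; test chemical 48 h, 0.1% DMSO final. MTBE extraction, reverse-phase C18 HPLC-ESI+ MS/MS of medium. Gain/loss vs DMSO; viability by MTT in same wells.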

Experiment [3] can be described thus: CEETOX_H295R_OHPROG: CeeTox H295R High-throughput Steroidogenesis Assay for OH-Progesterone (OHPROG) (AID 2283435; active means hit-call score of the fitted dose curve at least 0.9, where 1 is the maximum; inactive means score below 0.9;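 on AC50: human adrenal H295R cells primed 48 h with 10 µM forskolin; 17alpha-hydroxyprogesterone secreted into medium measured by HPLC-MS/MS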). To be noted: actives raise or lower the signal. A digest of the protocol:
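Human adrenocortical H295R cells, passage 10 or lower, were treated with chemical for 48 h after forskolin priming, and hormone output in the medium was quantified by LC-MS/MS.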

Experiment [4] can be described thus: CEETOX_H295R_CORTIC: CeeTox H295R High-throughput Steroidogenesis Assay for Corticosterone (CORTIC) (AID 2283437; active means hit-call score of the fitted dose curve at least 0.9, where 1 is the maximum; inactive means score below 0.9;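 further: corticosterone secreted into medium quantified by mass spectrometry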;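 on AC50: human H295R adrenal cells prestimulated with forskolin before chemical exposure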). Conditions: actives raise or lower the signal. The essentials: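 48 h forskolin (10 uM) prestim, then 48 h chemical exposure, final DMSO 0.1%. Readout: corticosterone in medium by LC-MS/MS after MTBE extraction. Gain/loss fit vs DMSO; MTT viability in same wells.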

Experiment [5] can be described thus: CEETOX_H295R_CORTISOL: CeeTox H295R High-throughput Steroidogenesis Assay for Cortisol (AID 2283438; active means hit-call score of the fitted dose curve at least 0.9, where 1 is the maximum; inactive means score below 0.9;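 further: cortisol secreted into medium quantified by LC-MS/MS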). To be noted: actives raise or lower the signal. A digest of the protocol:
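Steroidogenesis in H295R, per modified OECD 456: 48 h forskolin (10 uM), then 48 h exposure, 0.1% DMSO. Cortisol by extraction and tandem MS; viability by MTT (570/650 nm); cytotoxic chemicals diluted and re-tested.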

Experiment [6] is described as follows: CEETOX_H295R_DOC: CeeTox H295R High-throughput Steroidogenesis Assay for DOC (AID 2283439; active means hit-call score of the fitted dose curve at least 0.9, where 1 is the maximum; inactive means score below 0.9). To be noted: actives raise or lower the signal. A digest of the protocol:
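H295R, fsk 10 uM ×48 h pre, cmpd ×48 h (0.1% DMSO). Media → MTBE extr. → LC-MS/MS, DOC. Bidirectional fit vs DMSO; MTT viability same wells, re-test diluted if <70%.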

Experiment [7] in a line: CEETOX_H295R_ESTRADIOL: CeeTox H295R High-throughput Steroidogenesis Assay for Estradiol (AID 2283440; active means hit-call score of the fitted dose curve at least 0.9, where 1 is the maximum; inactive means score below 0.9;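 further: estradiol secreted into medium quantified by LC-MS/MS after dansyl derivatisation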). Conditions: actives raise or lower the signal. The essentials: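 H295R, 48 h forskolin (10 uM) prestim → 48 h compound, 0.1% DMSO final. Estradiol in medium: MTBE extraction, dansyl chloride derivatization, LC-MS/MS. Fit bidirectional vs DMSO baseline; MTT viability in same wells.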

Experiment [8] is described as follows: CEETOX_H295R_ESTRONE: CeeTox H295R High-throughput Steroidogenesis Assay for Estrone (AID 2283441; active means hit-call score of the fitted dose curve at least 0.9, where 1 is the maximum; inactive means score below 0.9;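 further: estrone secreted into medium measured by LC-MS/MS after dansyl derivatization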). Conditions: actives raise or lower the signal. A digest of the protocol: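 Forskolin-stimulated H295R cells are treated 48 h with chemical, and estrone in the medium is measured by LC-MS/MS. Activity is fitted in both directions relative to DMSO controls, with chemicals diluted until MTT viability reaches at least 70%.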

The nature of experiment [9]: CEETOX_H295R_PROG: CeeTox H295R High-throughput Steroidogenesis Assay for Progesterone (PROG) (AID 2283442; active means hit-call score of the fitted dose curve at least 0.9, where 1 is the maximum; inactive means score below 0.9;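 on AC50: human H295R adrenal cells primed with 10 µM forskolin before dosing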). To be noted: actives raise or lower the signal. A digest of the protocol:
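Progesterone read-out: HPLC-MS/MS on MTBE extracts of conditioned medium after 48 h chemical exposure of forskolin-primed (10 uM, 48 h) H295R cells. Gain or loss of signal was fitted relative to DMSO baseline.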

Experiment [10] can be described thus: CEETOX_H295R_ANDR: CeeTox H295R High-throughput Steroidogenesis Assay for Androstenedione (ANDR) (AID 2283436; active means hit-call score of the fitted dose curve at least 0.9, where 1 is the maximum; inactive means score below 0.9;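 further: human H295R adrenal cells exposed for 48 h with androstenedione measured in medium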). Conditions: actives raise or lower the signal. The essentials:
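48 h chemical exposure, H295R cells, DMEM/F12 + ITS+ and Nu-Serum. Medium androstenedione: MTBE extraction, C18 reverse-phase HPLC, ESI+ MS/MS. Fit bidirectional vs DMSO; MTT viability in same wells.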

Experiment [11] is described as follows: CEETOX_H295R_TESTO: CeeTox H295R High-throughput Steroidogenesis Assay for Testosterone (TESTO) (AID 2283457; active means hit-call score of the fitted dose curve at least 0.9, where 1 is the maximum; inactive means score below 0.9;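 on AC50: cells exposed to chemicals for 48 h before medium collection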). Conditions: actives raise or lower the signal. A digest of the protocol:
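Readout: testosterone quantified by HPLC-MS/MS (C18, ESI positive) after MTBE liquid-liquid extraction of culture medium. Cells were H295R, 48 h chemical exposure per OECD 456 with modifications. Gain or loss of signal fitted relative to DMSO.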

Experiment [12] can be described thus: TOX21_p53_BLA_p2_viability: Viability Assessment in the Tox21 HCT-116 p53 Agonism Beta-lactamase Assay, Phase 2 (AID 2283591).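 Further: actives lower the ATP signal meaning cytotoxicity.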 The essentials: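 HCT116 p53-bla cells, 4000/well, dosed after 5 h plating (217-fold dilution of DMSO stocks) and incubated 16 h at 37C. Viability taken as cellular ATP by CellTiter-Glo luminescence after 30 min RT; signal loss marks cytotoxicity.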

The target of experiment [13] is Cellular tumor antigen p53 (Homo sapiens) (UniProt P04637). The experiment can be described thus: TOX21_p53_BLA_p2_ratio: Tox21 HCT-116 p53 Agonism Beta-lactamase Assay, Ratio, Phase 2 (AID 2283592). A digest of the protocol:
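Readout: blue/green (460/530 nm) FRET emission ratio after 2 h CCF4-AM loading at room temperature, excitation 405 nm. HCT116 p53 bla cells, 16 h compound exposure at 37C, 5% CO2; agonist direction fitted against DMSO baseline.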

The nature of experiment [14]: TOX21_p53_BLA_p3_viability: Viability Assessment in the Tox21 HCT-116 p53 Agonism Beta-lactamase Assay, Phase 3 (AID 2283593).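 Further: cells exposed to compound for 16 h before reading.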 The essentials: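 HCT116 cells, 4000/well, dosed 5 h after plating by pin transfer (217-fold dilution from DMSO stock) and incubated 16 h at 37C, 5% CO2. Viability read as ATP luminescence with CellTiter-Glo after 30 min at room temperature.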

For experiment [15], the target named is Cellular tumor antigen p53 (Homo sapiens) (UniProt P04637). The experiment is described as follows: TOX21_p53_BLA_p3_ratio: Tox21 HCT-116 p53 Agonism Beta-lactamase Assay, Ratio, Phase 3 (AID 2283596). A digest of the protocol:
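Cells were seeded at 4000/well, rested 5 h at 37C, then dosed with DMSO compound solutions (217-fold dilution) for 16 h. CCF4-AM substrate was loaded for 2 h at room temperature, and the 460/530 nm emission ratio was fitted for gain of signal versus DMSO.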

Experiment [16] can be described thus: TOX21_p53_BLA_p4_viability: Viability Assessment in the Tox21 HCT-116 p53 Agonism Beta-lactamase Assay, Phase 4 (AID 2283597).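 Further: hits lower the luminescence signal meaning cytotoxicity.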 A digest of the protocol: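 ATP content by CellTiter-Glo luminescence, 30 min RT, read after the beta-lactamase ratio step. Cells: HCT116, 4000/well, compound added after 5 h, exposure 16 h at 37C. Signal loss = reduced viability.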

In experiment [17] the target is Cellular tumor antigen p53 (Homo sapiens) (UniProt P04637). The experiment is described as follows: TOX21_p53_BLA_p5_ratio: Tox21 HCT-116 p53 Agonism Beta-lactamase Assay, Ratio, Phase 5 (AID 2283599). A digest of the protocol:
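HCT-116 p53-bla cells (4000/well) plated 5 h, dosed with compound (217-fold DMSO dilution) for 16 h at 37 C; CCF4-AM substrate 2 h at room temperature. Activity is the 460/530 nm emission ratio (405 nm excitation), fitted in gain-of-signal direction versus DMSO.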

Experiment [18] can be described thus: TOX21_p53_BLA_p5_viability: Viability Assessment in the Tox21 HCT-116 p53 Agonism Beta-lactamase Assay, Phase 5 (AID 2283600). A digest of the protocol:
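ATP luminescence (CellTiter-Glo, 30 min, RT) served as the viability read-out, with loss of signal indicating cytotoxicity. Compounds in DMSO were pinned at a 217-fold dilution onto 4000 cells/well and incubated 16 h, 37C.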

The target of experiment [19] is Cellular tumor antigen p53 (Homo sapiens) (UniProt P04637). The experiment can be described thus: TOX21_p53_BLA_p4_ratio: Tox21 HCT-116 p53 Agonism Beta-lactamase Assay, Ratio, Phase 4 (AID 2283601). A digest of the protocol:
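HCT-116 p53 beta-lactamase reporter cells (4000/well) preincubated 5 h, then compound (217-fold dilution of DMSO stock) for 16 h at 37C. CCF4-AM substrate added 2 h at room temperature; 460/530 nm emission ratio fitted upward versus DMSO.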

Where “and” joins values, the source holds several entries; their conditions need not be identical. Equal values may be shown once. Inconclusive results are not listed. More than one record can exist for a structure, and the calls need not agree. Calls of active or inactive are those of the source. How the source made its calls, unless noted: active means hit-call score of the fitted dose curve at least 0.9, where 1 is the maximum; inconclusive means response in the unintended direction; inactive means score below 0.9.

Cellular tumor antigen p53 (Homo sapiens), sequence (P04637 whole entry, looked up): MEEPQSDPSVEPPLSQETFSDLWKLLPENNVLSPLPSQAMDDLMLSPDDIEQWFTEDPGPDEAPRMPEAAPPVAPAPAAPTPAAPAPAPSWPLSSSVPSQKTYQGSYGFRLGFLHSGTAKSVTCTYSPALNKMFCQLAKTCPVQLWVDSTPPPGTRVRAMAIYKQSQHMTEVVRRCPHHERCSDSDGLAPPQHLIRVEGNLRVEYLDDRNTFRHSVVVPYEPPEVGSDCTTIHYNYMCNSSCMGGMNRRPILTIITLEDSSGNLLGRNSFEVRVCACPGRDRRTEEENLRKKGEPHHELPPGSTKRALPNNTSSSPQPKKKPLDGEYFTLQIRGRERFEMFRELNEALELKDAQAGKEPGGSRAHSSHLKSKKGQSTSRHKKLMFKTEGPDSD

For the compound `c1ccc(-c2ccccc2-c2ccccc2)cc1`, the outcome in [1] was inactive.

With `C=CC/C=C/C/C=C/C/C=C/C`, the outcome in experiment [1] was inactive.

Regarding `Nc1ccc(Oc2cccc(Oc3ccc(N)cc3)c2)cc1`, the result in experiment [2], in experiment [6], in experiment [7], in experiment [8] and in [1] was inactive. Besides, the AC50 in experiment [3] was 2.87 µM (active); in experiment [4], 2.84 µM (active); in experiment [5], 3.6 µM (active); in experiment [9], 3.9 µM (active).

Take `CCCCCCS`: the compound was called inactive in experiment [2], in [3], in [10], in [4], in experiment [5] and in experiment [6]. Besides, the call in experiment [7], in [8], in experiment [9], in [11] and in [1] was inactive.

For the compound `CC(C)=CCCC(C)CCOC(=O)C(C)C` (centres undefined), the compound was called inactive in experiment [1].

Turning to `CC(C)c1ccccc1N`, the result in experiment [1] was inactive.

As to `O[Si](c1ccccc1)(c1ccccc1)c1ccccc1`, the outcome in experiment [1] was inactive.

Turning to `CC(=O)Nc1ccc(N=Nc2cc(C)ccc2O)cc1`, the outcome in [2], in experiment [5], in experiment [6], in experiment [7], in [8] and in experiment [1] was inactive. In addition, the AC50 was 16 µM (active) in [3]; 25 µM (active) in experiment [10]; 25 µM (active) in experiment [4]; 20.9 µM (active) in [9]; 31.5 µM (active) in [11].

`CC(C)(C)c1ccc(OC2CCCCC2O)cc1` (centres undefined): the result in [1] was inactive.

In the case of `CC(C)OC(=O)c1ccccc1C(=O)OC(C)C`, the outcome in experiment [1] was inactive.

Take `C#C[C@]1(O)CC[C@H]2[C@@H]3CCc4cc(OC)ccc4[C@H]3CC[C@@]21C`: the result in experiment [2], in experiment [5], in experiment [6], in experiment [1], in experiment [12] and in [13] was inactive. Further, the compound was called inactive in experiment [14], in [15], in experiment [16], in [17], in [18] and in experiment [19]. The AC50 was 7.82 µM (active) in experiment [3] and 3.58 µM (active) in experiment [9].

In the case of `CO[Si](OC)(c1ccccc1)c1ccccc1`, the result in [1] was inactive.

Regarding `CCCCCCC(C)OC(=O)CCCCC(=O)OC(C)CCCCCC` (centres undefined), in experiment [1], the compound was called inactive.

As to `CCCCC(CC)COP(=O)(O)OCC(CC)CCCC` (centres undefined), in experiment [1], the half-maximal activity concentration (AC50) was 146 µM (active).

Turning to `CCCCCCCCCCCCCCCC[N+](C)(C)Cc1ccccc1`, the outcome in [1], in experiment [13] and in [15] was inactive. The half-maximal activity concentration (AC50) was 42.5 µM (active) and 23 µM (active) in experiment [12]; 64.7 µM (active) in [13]; 33.5 µM (active) and 9 µM (active) in experiment [14]; 25.9 µM (active) and 27.1 µM (active) in [16]; 75.8 µM (active) and 38.4 µM (active) in [17]; 57.9 µM (active) and 23 µM (active) in [18]. Moreover, in [19], the AC50 was 42.3 µM (active) and 43.4 µM (active).

As to `Cc1ccc(S(=O)(=O)NCl)cc1`, the result in experiment [1], in [12], in experiment [13], in experiment [14], in experiment [15] and in experiment [16] was inactive. In addition, the outcome in [17], in experiment [18] and in experiment [19] was inactive.
